DT40 TDP1 CPT: DT40-hTDP1 cell growth loss with CPT | chicken DT40 Tdp1-/-;hTDP1 cells + 20 nM CPT, ATP luminescence, 48 h | Potency, µM (top dose mostly 46.2 µM), actives largely listed as inhibitors | 12% of 420,000 active | AID 686979; further: nearly all actives have a fitted effect of over 55% in size
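Chicken DT40 Tdp1-/- cells stably complemented with human TDP1 were seeded at 400 cells/well in medium containing 20 nM camptothecin, exposed to pin-transferred compounds, and grown at 37 °C for at least 48 hr. Viability was read as ATP luminescence.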
RORg inh: ROR gamma (mouse) transcription inhibition; P51450; Potency, µM (titrated, usually from 53.6 µM), usual class: inhibitors; 5.4% of 310,000 active; Drosophila S2 Gal4-RORgamma UAS-luciferase reporter, 20 h; further: nearly all actives have a fitted effect of over 60% in size
Target sequence (P51450 whole entry, looked up, the tested form may be a part): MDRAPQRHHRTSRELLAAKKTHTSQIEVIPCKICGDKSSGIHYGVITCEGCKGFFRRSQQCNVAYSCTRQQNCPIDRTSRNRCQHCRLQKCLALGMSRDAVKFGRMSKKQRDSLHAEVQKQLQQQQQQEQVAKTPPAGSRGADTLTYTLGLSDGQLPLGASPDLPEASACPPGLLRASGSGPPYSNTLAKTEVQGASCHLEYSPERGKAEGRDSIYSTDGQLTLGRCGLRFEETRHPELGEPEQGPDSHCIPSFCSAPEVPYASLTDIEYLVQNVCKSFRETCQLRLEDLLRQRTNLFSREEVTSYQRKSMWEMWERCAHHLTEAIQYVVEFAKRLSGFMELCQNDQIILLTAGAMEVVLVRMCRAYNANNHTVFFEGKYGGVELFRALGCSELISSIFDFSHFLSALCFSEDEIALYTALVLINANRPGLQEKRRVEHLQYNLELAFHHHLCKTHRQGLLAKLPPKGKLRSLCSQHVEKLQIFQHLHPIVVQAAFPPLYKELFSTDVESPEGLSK
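A Gal4/UAS one-hybrid system in insect cells: metallothionein-promoter Gal4–ROR gamma fusion plus Photinus luciferase reporter. Copper sulfate 700 uM final, 20 hr ambient incubation, luminescent detection after 10 min with reagent.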
ELG1 DNA repair: blocks ELG1-dependent DNA repair in HEK293T cells. HEK293T ELG1-luciferase reporter, luminescence, 16 h; DNA damage induced by 5-fluorouridine. Potency, µM (doses to about 46.1 µM), actives largely listed as inhibitors. 2.3% of 330,000 active; further: nearly all actives have a fitted effect of over 55% in size
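HEK293T cells expressing luciferase-tagged ELG1 (2,000/well) received 5-Fluorouridine plus compound or DMSO for 16 hr at 37 °C. Luciferase was read by ONE-Glo luminescence after 30 min at room temperature.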
DT40 TDP1 no CPT: qHTS for Inhibitors of human tyrosyl-DNA phosphodiesterase 1 (TDP1): qHTS in cells in absence of CPT | DT40 Tdp1-/- hTDP1 cells, no CPT, ATP luminescence, 48 h | Potency, µM (series often up to 46.2 µM), hits mostly inhibitors | 15% of 420,000 active | AID 686978, 2013; further: nearly all actives have a fitted effect of over 55% in size
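Luminescent ATP content (CellTiter-Glo) served as the growth readout. Knockout chicken DT40 cells expressing human TDP1 were exposed to compounds without camptothecin for a minimum 48 hr at 37 °C.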
ALOX12 inh: inhibitors of human 12S-lipoxygenase ALOX12; purified 12hLO, xylenol orange hydroperoxide absorbance; Potency, µM (highest dose often 108 µM), usual class: inhibitors; AID 1671190; 1.1% of 580,000 active
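Purified human 12hLO (150 nM final) in 25 mM Hepes, 0.01% Triton X-100, pH 7.0 was preincubated 15 min at room temperature with compound. Then 40 uM arachidonic acid was added, 30 min. Hydroperoxide was read by Fe-XO absorbance ratio 573/405 nm.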
Gal4-VP16 FLuc: counter-screen for ROR gamma inhibitors: Gal4-VP16 reporter | Drosophila S2 Gal4-VP16 UAS-luciferase, luminescence, 20 h | AID 2546 | Potency, µM (highest dose often 53.6 µM), actives largely listed as inhibitors | 3.5% of 310,000 active;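 further: Gal4-VP16 expression switched on by copper sulfate through the metallothionein promoter; nearly all actives have a fitted effect of over 50% in size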
Numbers stand for hits; 0 = inactive; ? = inconclusive; - = no result given; ! = a repeat was not active; [ ] = another dose, or the depositor's remark. A selection: hits, their analogues and other compounds. The true share with any hit is near 15%. The call rests on the fitted dose curve; in most records, active means well fitted curve in the direction sought with a large enough effect; inconclusive means small, poorly fitted or top-dose-only effect, or another doubt; inactive means no such curve, though single readings can be large; an effect the other way counts as inactive or inconclusive.

SMILES | DT40 TDP1 CPT | RORg inh | ELG1 DNA repair | DT40 TDP1 no CPT | ALOX12 inh | Gal4-VP16 FLuc
O=C(Nc1ccc(NC(=O)c2cccc([N+](=O)[O-])c2)cc1)c1cccc([N+](=O)[O-])c1 | 0 | 0 | ? | 0 | 0 | 0
CC(=O)Nc1ccc(NC(=O)COc2cc(O)c3c(=O)cc(-c4ccccc4)oc3c2)cc1 | - | - | - | - | 0 | -
CCCCCCCCN1[C@@H](CC(=O)OC)c2cc(C(F)(F)F)ccc2S1(=O)=O | ? | - | - | ? | 0 | -
Cc1cc(SCC(=O)NC(N)=O)nc2ccccc12 | - | - | - | - | 0 | -
Cc1cccc2cc(CN(CCCO)C(=O)Nc3ccc(Cl)cc3)c(=O)[nH]c12 | ? | 0 | 20.6µM | 20.6µM | 0 | 0
O=C(NCc1ccc(F)cc1)c1cc(C2CCCN(C(=O)c3ccc4c(c3)CCO4)C2)on1 (centres undefined) | 18.4µM | - | - | 23.1µM | 0 | -
Cc1ccc2c(c1)-c1c(ssc1=S)C(C)(C)N2C(=O)CSc1nncn1C | ? | 0 | 0 | ? | ? | 0
Cn1c(=O)[nH]c(=O)c2c1nc(N1CCN(Cc3ccc(Cl)cc3)CC1)n2CCCc1ccccc1 | - | - | - | - | 0 | -
O=C(CCc1nc2ccccc2oc1=O)OCc1cccc(C(F)(F)F)c1 | - | - | - | - | 0 | -
CC(=O)Nc1ccc(NC(=O)CCCSc2nc3ccccc3[nH]2)cc1 | 0 | 0 | 0 | 0 | ? | 0
COc1ccc2[nH]cc(CCNc3ccnc(-c4ccoc4)n3)c2c1 | ? | 0 | - | ? | ? | 0
CC1C(=O)C(C)C(c2ccc([N+](=O)[O-])cc2)NC1c1ccc([N+](=O)[O-])cc1 (centres undefined) | ? | 0 | 0 | 18µM | 0 | 0
CCN(c1ccccc1)S(=O)(=O)c1c(-c2ccc(C)cc2)csc1C(=O)OC | 18µM | - | - | 15µM | 0 | -
COc1ccccc1NC1=C(C)C(=O)CC1 | 0 | 13µM | ? | ? | 0 | 0
C=CCN1C(=O)/C(=C\C(C)=C\c2ccccc2)SC1=S | 0 | ? | ? | ? | 0 | 0
O=C(C1CCCN(S(=O)(=O)c2ccc(F)cc2)C1)N1CCCCC1 (centres undefined) | 0 | 0 | 0 | 23µM | 0 | 0
CCOC(=O)c1nnsc1Nc1ccc(C)c(C)c1 | 0 | 0.708µM | ? | ? | ? | 0[10 µM]
O=C(N1CCOc2ccc(CN3CCc4ccccc4C3)cc2C1)C1(c2ccccc2)CC1 | - | - | - | - | 0 | -
Cc1cc(C)c2cc(CN(CC3CCCO3)C(=S)NCc3ccco3)c(=O)[nH]c2c1 (centres undefined) | ? | 0 | ? | ? | ? | 0
CCOc1cccc(C2C=C(c3ccc4c(c3)OCO4)NC(c3ccc(F)cc3)N2)c1O (centres undefined) | 14µM | - | - | 13µM | - | -
CS(=O)(=O)c1ccccc1NC(=O)COc1ccccc1C(=O)Nc1ccccc1 | 11µM | - | - | 11µM | ? | -
CCN(CC)c1cc(C)nc(Nc2ccc(NC(=O)CCCc3ccccc3)cc2)n1 | - | - | - | - | 0 | -
Cc1ccc(C(C)C)c(OCCn2cc(C(=O)c3ccco3)c3ccccc32)c1 | 18µM | - | - | 15µM | 0 | -
CC1NC(=S)N(Cc2ccccc2)C1=O (centres undefined) | 0 | 0 | 0 | 0 | 0 | 0
CC(C)c1ccc(C(=O)N2CCCC(c3cc(C(=O)NCc4ccccc4)no3)C2)cc1 (centres undefined) | 13µM | - | - | 14.6µM | 0 | -
SMILES | DT40 TDP1 CPT | RORg inh | ELG1 DNA repair | DT40 TDP1 no CPT | ALOX12 inh | Gal4-VP16 FLuc
COc1ccc(-c2c(C)oc3cc(OCCN4CCN(CCO)CC4)ccc3c2=O)cc1 | - | - | - | - | 0 | -
CCOc1cccc(/C=N/NC(=S)Nc2ccccc2[N+](=O)[O-])c1O | 9.2µM | 5µM | ? | 8.2µM | 0 | 11µM
N#CC(C#N)=Cc1cc2ccccc2nc1N1CCCCC1 | 21µM | 0 | 0 | 21µM | 0 | 0
O=C(Nc1ccc(F)c(Cl)c1)C1CCN(S(=O)(=O)c2ccc3c(c2)CCCN3C(=O)C2CCC2)CC1 | 9.2µM | - | - | 12µM | ? | -
Cc1ccc(C2C3=C(CC(C)(C)CC3=O)N=C3c4ccccc4C(=O)C32)cc1 (centres undefined) | ? | 0[10 µM] | ? | 18.4µM | ? | 0
O=C(CN1C(=O)COc2ccc(Cl)cc21)Nc1cccc(F)c1 | ? | - | - | ? | 0 | -
Cc1ccc(CN2CCc3nc(N4CCN(C)CC4)[nH]c(=O)c3CC2)cc1 | - | - | - | - | 0 | -
CC(C)C(=O)Nc1ccc(NC(=O)CC(C)(C(=O)O)c2ccccc2)cc1 (centres undefined) | - | - | - | - | 0 | -
Cc1ccc(C(=O)CSc2nnc(-c3ccco3)n2C)cc1 | ? | 0 | 0 | 16µM | 0 | ?
CCn1c(-c2cc(OC)c(OC)c(OC)c2)n[nH]c1=S | 0 | ? | ? | 0 | ? | 0
O=C(c1ccc2c3c(cccc13)CC2)C1CCCN(Cc2ccncc2)C1 (centres undefined) | 13µM | 0 | ? | 9.2µM | 0 | ?
COc1cc(C2CC(=O)Nc3nc(-c4ccccc4)[nH]c(=O)c32)cc(OC)c1OC (centres undefined) | - | - | - | - | 0 | -
O=C(COC(=O)C1CCC1)c1ccc[nH]1 | - | - | - | - | 0 | -
c1ccc(-c2ccc3ncc(Nc4ccncc4)n3n2)cc1 | - | - | - | - | 0 | -
CCOC(=O)c1sc2ncnc(N3CCN(C)CC3)c2c1C | ? | 0 | 0 | ? | 0 | 0[10 µM]
COc1ccc(S(=O)(=O)N(Cc2nc(-c3ccc(C)cc3)no2)C2CCCCC2)cc1 | 8.2µM | - | - | 7.3µM | 0 | -
COc1ccc(S(=O)(=O)Nc2c(C)nn(C)c2C)cc1Br | 0 | - | 0 | ? | 0 | -
COc1ccccc1Nc1c2c(nc3ccc(NC(=O)c4cccc(OC)c4OC)cc13)CCCC2 | 5.8µM | - | - | 13µM | ? | -
COc1ccc(C(=O)CCN(C)C)c2ccccc12 | 1.3µM | - | - | 2.8µM | - | -
COc1ccccc1NC(=O)c1c(-n2cnnn2)sc(C)c1C | - | - | - | - | 0 | -
CC(OC(=O)c1ccc([N+](=O)[O-])s1)C(=O)NC1CCCCC1C (centres undefined) | 23.1µM | - | 0 | ? | 0 | -
CC(C)OCCCNC(=S)NNC(=O)c1ccc(Cl)c(Cl)c1 | 0 | 14µM | 0 | 0 | 0 | ?
O=C1OC(Nc2ccc3c(c2)OCO3)c2ccccc21 (centres undefined) | 22µM | ? | ? | 13µM | ? | 0
COc1ccc(S(=O)(=O)N2CCCCCC2)cc1NC(=O)c1ccccc1F | 16µM | - | ? | 0 | 0 | -
COc1ccc(-c2nc(C#N)c(N3CCc4ccccc4C3)o2)cc1OC | 29.1µM | 0 | ? | 13µM | 0 | 0
Cc1cccc(-c2noc(CCC(=O)Nc3ccc(C(N)=O)cc3)n2)c1 | 0 | 0 | ? | 0 | 0 | 0

Screening data deposited in PubChem by National Center for Advancing Translational Sciences (NCATS).
